Where two headings read alike, the source gives them in different places.

The text below walks through data of article PMC11062922 (Nature Chemical Biology, 2023).

Parameters in all cases: species or system human, MV4-11 + K-562 + COLO205 + SK-N-BE2 + OVCAR-8
One assay concerns ABCD3. Conditions: read-out: apparent Kd, n = 1.
The next assay relates to ACVR2B. Conditions: read-out: apparent Kd, n = 1.
Another assay relates to MAPK10. Conditions: read-out: apparent Kd, n = 1.
The next assay has as its system MAPK11. Conditions: read-out: apparent Kd, n = 1.
The next assay concerns SYK. Conditions: read-out: apparent Kd, n = 1.
In the next assay the test system is AURKA. The conditions noted are these: read-out: apparent Kd, n = 1.
The next assay concerns MAP2K2. Conditions: read-out: apparent Kd; compound concentrations:100 nM and 1000 nM (sheet 'Samples'); n = 1.
In a further assay the test system is PIM2. Conditions: read-out: apparent Kd, n = 1.
A further assay deals with EPHB3. The conditions noted are these: read-out: apparent Kd; compound concentrations: 100 nM and 1000 nM (sheet 'Samples'), CATDS: 2.4596610963575599E-2; n = 1.
The test system of a further assay is ERCC2. Conditions: read-out: apparent Kd, n = 1.
In another assay the test system is CDK7. Conditions: read-out: apparent Kd, n = 1.
A further assay concerns NUAK1. The conditions noted are these: read-out: apparent Kd; compound concentrations: 100 nM and 1000 nM (sheet 'Samples'), CATDS: 0.118275245978952; n = 1.
In a further assay the test system is SIK3. The conditions noted are these: read-out: apparent Kd; compound concentrations: 100 nM and 1000 nM (sheet 'Samples'), CATDS: 1.5899502438213298E-2; n = 1.
For another assay, the system named is STK10. The conditions noted are these: read-out: apparent Kd, n = 1.
The test system of the next assay is CDK4. Conditions: read-out: apparent Kd; compound concentrations: 100 nM and 1000 nM (sheet 'Samples'), CATDS: 1.3251728133645901E-2; n = 1.
The next assay has as its system ERBB3. Conditions: read-out: apparent Kd, compound concentrations: 100 nM and 1000 nM (sheet 'Samples'), n = 1.
Another assay relates to LIMK1. Conditions: read-out: apparent Kd; compound concentrations: 100 nM and 1000 nM (sheet 'Samples'), CATDS: 7.0535341813333999E-2; n = 1.
Another assay deals with BMPR1A. The conditions noted are these: read-out: apparent Kd; compound concentrations: 100 nM and 1000 nM (sheet 'Samples'), CATDS: 4.33451441122037E-2; n = 1.
A further assay deals with ADCK3. Conditions: read-out: apparent Kd; compound concentrations: 100 nM and 1000 nM (sheet 'Samples'), CATDS: 0.47577761034239902; n = 1.
The test system of the next assay is PKN3. The conditions noted are these: read-out: apparent Kd, n = 1.
Where [1] appears, read: compound concentrations:100 nM and 1000 nM (sheet 'Samples').

As for `Cc1cccc(-c2cc(-c3c[nH]nc3-c3ccccn3)ccn2)c1` [GW679395X], the potency estimated from few doses with ABCD3 (setting [1]) was 1.2 µM; in the assay with ACVR2B (setting [1]), 1.66 µM; in the assay on MAPK10 (setting [1]) it was 1.73 µM; in the assay with MAPK11 (setting [1]), 1.35 µM; with SYK (setting [1]), 2.31 µM.
Take `CCn1cc(-c2ccnc3[nH]c(-c4cccc(CN(C)C)c4)cc23)c(-c2ccc(NC(=O)N(C)C)cc2)n1` [GSK1070916]: the potency estimated from few doses in the assay on ABCD3 (setting [1]) is 1.97 µM; in the assay with AURKA (setting [1]) it was 0.197 µM.
`CS(=O)(=O)Cc1ccc(Nc2nccc(-c3c(-c4cccc(NC(=O)C5CCCCC5)c4)nn4ncccc34)n2)cc1` [GSK350559A]: the potency estimated from few doses was 1.58 µM in the assay on ABCD3 (setting [1]), 1.55 µM in the assay on MAP2K2 and 2.04 µM in the assay with PIM2 (setting [1]).
On to `Cc1ccc(O)cc1Nc1ccnc2cc(-c3ccccn3)ccc12.Cl` [GW440139A], for which the potency estimated from few doses with ACVR2B (compound concentrations: 100 nM and 1000 nM (sheet 'Samples'), CATDS: 0.21714398687124201) was 0.00563 µM; in the assay on EPHB3, 2.12 µM.
For `Cl.O=C1N=C(NCc2ccccn2)S/C1=C\c1ccc2ncccc2c1` [RO4874953-001], the potency estimated from few doses in the assay with ERCC2 (compound concentrations: 100 nM and 1000 nM (sheet 'Samples'), CATDS: 7.2588346323970404E-2) was 1.85 µM.
With `CN1C(=O)c2ccccc2N(C)c2nc(Nc3cnn(C4CCNCC4)c3)ncc21` [XMD-17-51], the potency estimated from few doses in the assay on AURKA (compound concentrations: 100 nM and 1000 nM (sheet 'Samples'), CATDS: 0.190670193315162) is 0.00582 µM; in the assay on CDK7 (compound concentrations: 100 nM and 1000 nM (sheet 'Samples'), CATDS: 1.6224786894182001E-2), 0.901 µM; in the assay with ERCC2 (compound concentrations: 100 nM and 1000 nM (sheet 'Samples'), CATDS: 1.6840556785817699E-2), 0.788 µM; in the assay with NUAK1, 0.0116 µM; with SIK3, 0.973 µM; with STK10 (compound concentrations: 100 nM and 1000 nM (sheet 'Samples'), CATDS: 1.3341325559896399E-2) it was 2.18 µM.
On to `COc1ccc(Nc2nccc(N3CCC(NC(=O)Nc4ccc5c(c4)OCO5)C3)n2)cc1` (stereo not shown) [GSK1379745A], for which the potency estimated from few doses in the assay with ABCD3 (compound concentrations: 100 nM and 1000 nM (sheet 'Samples'), CATDS: 3.9996680208342399E-2) was 1.5 µM; in the assay on ACVR2B (compound concentrations: 100 nM and 1000 nM (sheet 'Samples'), CATDS: 4.7768277435408998E-2), 1.05 µM; in the assay on MAPK10 (compound concentrations: 100 nM and 1000 nM (sheet 'Samples'), CATDS: 3.9230525665234099E-2), 1.57 µM; with MAPK11 (compound concentrations: 100 nM and 1000 nM (sheet 'Samples'), CATDS: 3.6090086264463E-2), 1.9 µM; in the assay on SYK (compound concentrations: 100 nM and 1000 nM (sheet 'Samples'), CATDS: 3.71249657659821E-2) it was 1.78 µM.
Turning to `CC(C)c1nc(-c2cccc(NS(=O)(=O)c3ccccc3)c2)c(-c2ccnc(Nc3ccc4c(c3)CN(C)CC4)n2)s1` [GSK1649598A], the potency estimated from few doses with CDK4 was 1.4 µM; in the assay with ERBB3 (CATDS: 1.39186209544408E-2) it was 1.14 µM; with LIMK1 it was 0.0385 µM.
`COc1cccc(-n2ncc3c(N/N=C/c4ccc(C(=O)NCCN(C)C)cc4)ncnc32)c1.Cl` [GW784307A]: the values for the potency estimated from few doses in the assay on BMPR1A and in the assay on ERBB3 (CATDS: 3.16220170710034E-2) were 0.353 µM and 0.874 µM, respectively.
On to `CCc1nc(-c2cccc(N(C)S(=O)(=O)c3ccccc3)c2)c(-c2ccnc(Nc3ccc(N4CCN(C(C)=O)CC4)nc3)n2)s1` [GSK1645895A], for which the potency estimated from few doses is 1.31 µM in the assay on ABCD3 (compound concentrations: 100 nM and 1000 nM (sheet 'Samples'), CATDS: 0.16057119825567601); 0.196 µM in the assay with ADCK3.
For `COc1cc2nccc(Nc3ccc(Oc4ccccc4)cc3)c2cc1OC.Cl` [GI261656A], the potency estimated from few doses in the assay on ERBB3 (CATDS: 4.9978680002658399E-2) was 0.623 µM.
Take `CNc1nccc(-c2c(-c3ccc(F)cc3)ncn2C2CCN(C)CC2)n1` [SB-222903]: the potency estimated from few doses is 0.976 µM with MAPK10 (setting [1]) and 1.08 µM in the assay on MAPK11 (setting [1]).
As for `COc1ccc(-c2nc3n(c2-c2ccncc2)CCC3)cc1.COc1ccc(-c2nc3n(c2-c2ccncc2)CCC3)cc1.O=S(=O)(O)O.O=S(=O)(O)O` [SKF-104493-B2], the potency estimated from few doses was 1.57 µM with PIM2 (compound concentrations: 100 nM and 1000 nM (sheet 'Samples'), CATDS: 0.11675722362862); 0.911 µM in the assay on PKN3 (compound concentrations: 100 nM and 1000 nM (sheet 'Samples'), CATDS: 0.15312963325727599).
As to `COc1cc2ncn(-c3cc(OCc4cccs4)c(C(N)=O)s3)c2cc1OC` [GSK312948A], the potency estimated from few doses in the assay with STK10 (setting [1]) is 0.109 µM.
Take `Cl.Cn1c(=O)c(Cc2ccc(F)cc2F)cc2cnc(NC3CCOCC3)nc21` [RO3308757-001]: the potency estimated from few doses in the assay on CDK7 (setting [1]) is 0.331 µM; in the assay with ERCC2 (setting [1]) it was 0.239 µM; in the assay with MAPK10 (setting [1]) it was 0.886 µM.
As to `Fc1ccc(-c2c(-c3ccncc3)[nH]c3nccnc23)cc1` [RO1155697-000], the results for the potency estimated from few doses with MAPK10 (setting [1]), in the assay on PIM2 (setting [1]) and in the assay with PKN3 (setting [1]) were 0.869 µM, 1.07 µM and 0.0311 µM, respectively.
